Laboratory results from PubChem BioAssay (EPA / NIEHS).
Inconclusive results are not listed. The source made the active and inactive calls. How the source made its calls: active means hit-call score of the fitted dose curve at least 0.9, where 1 is the maximum; inconclusive means response in the unintended direction; inactive means score below 0.9.

Tests used:
[1] = biological target: human Caspase 8 (CASP8), CASP8 (gene 841) (UniProt Q14790); assay: NVS_ENZ_hCASP8: NovaScreen (NVS) Enzymatic Assay for human Caspase 8 (CASP8) (AID 2283146)
Outline: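 The primary screen tested compounds in duplicate at a single 25 uM concentration, with actives followed up in concentration series. Activity of recombinant (E. coli) protease was measured by fluorescence 1 h post-dose, as signal loss against DMSO.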

[2] = biological target: human Casein Kinase 1-delta (CK1D), CSNK1D (gene 1453) (UniProt P48730); assay: NVS_ENZ_hCK1D: NovaScreen (NVS) Enzymatic Assay for human Casein Kinase 1-delta (CK1D) (AID 2283148)
Outline: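 Recombinant human CK1-delta, cell-free; fluorescent substrate with electrophoretic mobility-shift separation of product, read 1 h after dosing. Single 25 uM duplicate screen, then concentration-response up to 50 uM; loss of signal vs DMSO.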

[3] = biological target: human Beta-secretase (BACE), BACE1 (gene 23621) (UniProt P56817); assay: NVS_ENZ_hBACE: NovaScreen (NVS) Enzymatic Assay for human Beta-secretase (BACE) (AID 2283140);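 further: hits are inhibitors that reduce fluorescent substrate signal versus DMSO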
Outline: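 Fluorescence intensity read-out of protease activity defines this endpoint; signal loss relative to DMSO baseline marks inhibition. Recombinant enzyme from SF9 cells, cell-free format, 1 h exposure. Single-concentration duplicate screen (25 uM) precedes concentration-series follow-up.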

[4] = biological target: human AKT serine/threonine Kinase 2 (AKT2), AKT2 (gene 208) (UniProt P31751); assay: NVS_ENZ_hAKT2: NovaScreen (NVS) Enzymatic Assay for human AKT serine/threonine Kinase 2 (AKT2) (AID 2283141)
Outline: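 Cell-free fluorescence/electrophoretic mobility shift readout of recombinant human AKT2 activity, 1 h after chemical dosing. Duplicate primary screen at 25 uM, then singleton concentration-response up to 50 uM; loss of signal versus DMSO baseline.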

[5] = biological target: human Colony Stimulating Factor 1 Receptor (CSF1R), CSF1R (gene 1436) (UniProt P07333); assay: NVS_ENZ_hCSF1R: NovaScreen (NVS) Enzymatic Assay for human Colony Stimulating Factor 1 Receptor (CSF1R) (AID 2283150)
Outline: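 Compounds screened in duplicate at 25 uM, then concentration-response (top 50 uM) for those passing threshold such as 30% inhibition; recombinant CSF1R activity measured 1 h post-dosing via fluorescent substrate/product mobility-shift separation, loss of signal versus DMSO.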

[6] = biological target: human Dual Specificity Protein Phosphatase 3 (DUSP3), DUSP3 (gene 1845) (UniProt P51452); assay: NVS_ENZ_hDUSP3: NovaScreen (NVS) Enzymatic Assay for human Dual Specificity Protein Phosphatase 3 (DUSP3) (AID 2283152);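 further: phosphatase activity of recombinant human DUSP3 on a fluorogenic substrate without cells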
Outline: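 Cell-free fluorescence-intensity enzyme activity assay with recombinant protein and substrate; loss of signal fitted relative to DMSO baseline. Primary screen in duplicate at 25 uM, actives then run in concentration series; measured 0 h after dosing.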

Caspase-3 (Homo sapiens) = Caspase-3 (Homo sapiens) (UniProt P42574); assay: NVS_ENZ_hCASP3: NovaScreen (NVS) Enzymatic Assay for human Caspase 3 (CASP3) (AID 2283139)
Outline: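 Single-concentration screening at 25 uM in duplicate, with concentration-response follow-up to a 50 uM maximum for chemicals passing the threshold. Caspase-3 (human, E. coli-expressed) activity was read as substrate fluorescence after 1 h, with loss of signal relative to DMSO.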

CDK2 (gene 1017) = CDK2 (gene 1017) (UniProt P24941); assay: NVS_ENZ_hCDK2: NovaScreen (NVS) Enzymatic Assay for human Cyclin-Cependent Kinase 2 (CDK2) (AID 2283144)
Method: (§1) NVS_ENZ_hCDK2 is a biochemical, single-readout assay that uses extracted gene-proteins in a cell-free assay. Measurements were taken 1 hour after chemical dosing in a 384-well plate.NVS_ENZ_hCDK2 is one of one assay component(s) measured or calculated from the NVS_ENZ_hCDK2 assay. It is designed to make measurements of enzyme activity, a form of enzyme reporter, as detected with fluorescence intensity signals by Fluorescence and electrophoretic mobility shift technology.Data from the assay component NVS_ENZ_hCDK2 was analyzed into 1 assay endpoint. This assay endpoint, NVS_ENZ_hCDK2, was analyzed in the positive analysis fitting direction relative to DMSO as the negative control and baseline of activity. Using a type of enzyme reporter, loss-of-signal activity can be used to understand changes in the enzymatic activity as they relate to the gene CDK2. Furthermore, this assay endpoint can be referred to as a primary readout, because this assay has produced multiple assay endpoints where this one serves a enzymatic activity function. To generalize the intended target to other relatable targets, this assay endpoint is annotated to the kinase intended target family, where the subfamily is serine/threonine kinase.
(§2) Binding assays used specific radioligands (tritiated, iodinated) with non-radioactive competitive displacement ligands in agonist or antagonist protocols (as indicated) and various reference compounds and inhibitors to titrate specific binding to receptors and transporters. Most enzyme assays (CYPs, kinases, phosphatases, proteases, HDACs) used recombinant protein and specific substrates (fluorescence mostly, some colorimetric and radioactive) and inhibitors, followed by a biochemical separation of substrate and product. All assays for the biochemical HTS were initially run in duplicate at a single concentration (10 uM for CYP450 assays and 25 uM for all others). […]

[7] = biological target: human Epidermal Growth Factor Receptor (EGFR), EGFR (gene 1956) (UniProt P00533); assay: NVS_ENZ_hEGFR: NovaScreen (NVS) Enzymatic Assay for human Epidermal Growth Factor Receptor (EGFR) (AID 2283151)
Method: as §1, with “NVS_ENZ_hEGFR” for “NVS_ENZ_hCDK2”, “plate.NVS_ENZ_hEGFR” for “plate.NVS_ENZ_hCDK2”, “NVS_ENZ_hEGFR,” for “NVS_ENZ_hCDK2,”, “EGFR.” for “CDK2.”, “receptor tyrosine” for “serine/threonine”
as §2

[8] = biological target: human Aurora Kinase A - serine/threonine-protein Kinase 6 (AurA), AURKA (gene 6790) (UniProt O14965); assay: NVS_ENZ_hAurA: NovaScreen (NVS) Enzymatic Assay for human Aurora Kinase A - serine/threonine-protein Kinase 6 (AurA) (AID 2283142)
Outline: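 Recombinant human AurA activity read by fluorescence after mobility-shift separation of product from substrate; 1 hour incubation. Chemicals first run in duplicate at 25 uM, then concentration series to 50 uM if over threshold; fitted relative to DMSO.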

Chain of human Casein Kinase 1-delta (CK1D), CSNK1D (gene 1453) (P48730 whole entry, looked up): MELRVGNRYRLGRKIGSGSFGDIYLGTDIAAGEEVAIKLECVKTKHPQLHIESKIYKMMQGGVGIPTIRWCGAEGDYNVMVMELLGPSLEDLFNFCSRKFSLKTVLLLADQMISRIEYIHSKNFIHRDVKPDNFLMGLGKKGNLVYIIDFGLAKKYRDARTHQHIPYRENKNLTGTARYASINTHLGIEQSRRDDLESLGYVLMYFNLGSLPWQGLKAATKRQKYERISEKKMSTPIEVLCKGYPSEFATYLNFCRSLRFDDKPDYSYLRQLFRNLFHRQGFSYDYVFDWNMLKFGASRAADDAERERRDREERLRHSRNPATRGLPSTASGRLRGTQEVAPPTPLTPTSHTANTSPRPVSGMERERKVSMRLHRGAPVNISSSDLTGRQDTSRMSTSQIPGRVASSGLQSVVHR
Chain of human Dual Specificity Protein Phosphatase 3 (DUSP3), DUSP3 (gene 1845) (P51452 whole entry, looked up): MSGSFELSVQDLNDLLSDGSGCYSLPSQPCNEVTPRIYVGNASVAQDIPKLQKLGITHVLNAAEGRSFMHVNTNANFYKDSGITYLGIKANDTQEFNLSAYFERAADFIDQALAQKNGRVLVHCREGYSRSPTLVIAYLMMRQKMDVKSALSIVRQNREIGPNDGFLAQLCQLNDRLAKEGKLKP
Chain of human Aurora Kinase A - serine/threonine-protein Kinase 6 (AurA), AURKA (gene 6790) (O14965 whole entry, looked up): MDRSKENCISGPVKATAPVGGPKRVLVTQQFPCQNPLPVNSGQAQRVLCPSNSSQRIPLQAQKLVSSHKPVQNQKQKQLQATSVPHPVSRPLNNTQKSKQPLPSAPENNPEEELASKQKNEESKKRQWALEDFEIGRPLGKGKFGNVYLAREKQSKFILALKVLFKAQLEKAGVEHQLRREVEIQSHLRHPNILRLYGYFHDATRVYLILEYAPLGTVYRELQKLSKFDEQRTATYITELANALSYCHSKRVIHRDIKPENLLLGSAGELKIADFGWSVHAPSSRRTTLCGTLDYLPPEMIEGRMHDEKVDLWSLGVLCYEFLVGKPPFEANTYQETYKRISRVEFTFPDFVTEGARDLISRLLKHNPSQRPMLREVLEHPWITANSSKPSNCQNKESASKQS
Chain of human AKT serine/threonine Kinase 2 (AKT2), AKT2 (gene 208) (P31751 whole entry, looked up): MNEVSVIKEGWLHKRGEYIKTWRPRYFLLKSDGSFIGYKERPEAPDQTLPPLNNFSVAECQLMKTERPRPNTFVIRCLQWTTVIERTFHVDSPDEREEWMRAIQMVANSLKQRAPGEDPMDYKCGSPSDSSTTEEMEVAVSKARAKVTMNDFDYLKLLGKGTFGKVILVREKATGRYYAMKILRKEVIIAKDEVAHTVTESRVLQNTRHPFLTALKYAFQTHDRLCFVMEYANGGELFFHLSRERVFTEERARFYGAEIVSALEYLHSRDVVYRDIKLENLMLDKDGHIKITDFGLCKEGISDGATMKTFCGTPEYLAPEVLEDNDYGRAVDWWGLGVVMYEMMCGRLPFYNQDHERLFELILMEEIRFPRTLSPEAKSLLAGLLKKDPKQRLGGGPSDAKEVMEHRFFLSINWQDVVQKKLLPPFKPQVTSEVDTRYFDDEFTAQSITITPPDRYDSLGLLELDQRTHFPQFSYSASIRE
Chain of human Epidermal Growth Factor Receptor (EGFR), EGFR (gene 1956) (P00533 whole entry, looked up): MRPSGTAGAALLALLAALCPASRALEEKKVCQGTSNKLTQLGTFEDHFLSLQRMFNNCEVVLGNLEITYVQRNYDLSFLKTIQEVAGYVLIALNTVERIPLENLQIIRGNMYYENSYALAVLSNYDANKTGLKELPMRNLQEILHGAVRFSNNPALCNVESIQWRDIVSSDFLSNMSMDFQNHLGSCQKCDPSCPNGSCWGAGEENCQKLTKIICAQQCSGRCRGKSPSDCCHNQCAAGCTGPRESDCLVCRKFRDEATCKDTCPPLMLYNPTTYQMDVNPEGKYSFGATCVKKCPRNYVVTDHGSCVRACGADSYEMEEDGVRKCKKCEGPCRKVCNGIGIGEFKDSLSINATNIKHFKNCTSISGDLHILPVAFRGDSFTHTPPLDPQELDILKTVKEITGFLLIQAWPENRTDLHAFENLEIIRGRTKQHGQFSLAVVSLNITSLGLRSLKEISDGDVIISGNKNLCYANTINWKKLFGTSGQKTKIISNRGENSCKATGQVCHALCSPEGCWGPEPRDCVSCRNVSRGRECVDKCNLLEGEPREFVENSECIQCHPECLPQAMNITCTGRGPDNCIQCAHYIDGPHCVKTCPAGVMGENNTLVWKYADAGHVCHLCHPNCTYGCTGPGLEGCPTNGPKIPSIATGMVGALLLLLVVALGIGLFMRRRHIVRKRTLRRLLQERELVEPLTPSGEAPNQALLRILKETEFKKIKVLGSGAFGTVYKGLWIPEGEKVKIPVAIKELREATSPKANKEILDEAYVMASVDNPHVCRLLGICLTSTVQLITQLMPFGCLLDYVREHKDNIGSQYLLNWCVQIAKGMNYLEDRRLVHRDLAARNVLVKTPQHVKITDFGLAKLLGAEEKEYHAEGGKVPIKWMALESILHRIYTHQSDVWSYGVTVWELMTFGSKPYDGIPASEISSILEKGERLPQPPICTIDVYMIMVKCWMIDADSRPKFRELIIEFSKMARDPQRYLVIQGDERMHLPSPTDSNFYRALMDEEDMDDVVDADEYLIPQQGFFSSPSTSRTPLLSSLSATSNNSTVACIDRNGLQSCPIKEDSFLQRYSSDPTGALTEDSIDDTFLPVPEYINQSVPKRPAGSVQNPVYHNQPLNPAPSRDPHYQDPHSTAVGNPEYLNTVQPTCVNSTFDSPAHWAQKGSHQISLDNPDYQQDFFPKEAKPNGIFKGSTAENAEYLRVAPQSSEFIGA
Chain of human Caspase 8 (CASP8), CASP8 (gene 841) (Q14790 whole entry, looked up): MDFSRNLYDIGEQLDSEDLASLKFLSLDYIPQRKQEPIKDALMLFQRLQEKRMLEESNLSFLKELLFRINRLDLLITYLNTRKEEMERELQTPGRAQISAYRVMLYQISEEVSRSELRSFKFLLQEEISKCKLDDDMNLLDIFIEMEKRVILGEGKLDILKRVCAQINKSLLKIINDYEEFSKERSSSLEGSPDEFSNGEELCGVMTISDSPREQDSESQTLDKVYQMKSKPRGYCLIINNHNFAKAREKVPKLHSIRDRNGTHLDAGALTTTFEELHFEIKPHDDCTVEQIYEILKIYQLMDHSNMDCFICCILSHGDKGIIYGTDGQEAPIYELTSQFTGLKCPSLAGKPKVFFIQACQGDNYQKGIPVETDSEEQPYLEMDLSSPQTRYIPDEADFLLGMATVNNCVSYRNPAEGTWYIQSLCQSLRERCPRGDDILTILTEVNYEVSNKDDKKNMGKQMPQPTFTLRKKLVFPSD
Chain of human Beta-secretase (BACE), BACE1 (gene 23621) (P56817 whole entry, looked up): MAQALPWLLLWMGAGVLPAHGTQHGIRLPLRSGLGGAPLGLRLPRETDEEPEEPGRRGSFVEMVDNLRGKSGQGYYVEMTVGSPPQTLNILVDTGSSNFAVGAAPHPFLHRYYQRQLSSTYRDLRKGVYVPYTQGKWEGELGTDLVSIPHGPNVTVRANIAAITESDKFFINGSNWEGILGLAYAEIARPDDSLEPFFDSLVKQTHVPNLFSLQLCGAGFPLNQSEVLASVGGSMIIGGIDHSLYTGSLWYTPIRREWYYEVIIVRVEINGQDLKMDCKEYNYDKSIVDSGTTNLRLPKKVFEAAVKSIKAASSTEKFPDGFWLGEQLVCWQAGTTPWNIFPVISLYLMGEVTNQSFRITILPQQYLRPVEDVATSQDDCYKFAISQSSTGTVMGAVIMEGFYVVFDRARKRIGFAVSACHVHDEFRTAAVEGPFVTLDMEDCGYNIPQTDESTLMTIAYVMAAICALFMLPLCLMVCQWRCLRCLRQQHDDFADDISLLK
Chain of human Colony Stimulating Factor 1 Receptor (CSF1R), CSF1R (gene 1436) (P07333 whole entry, looked up): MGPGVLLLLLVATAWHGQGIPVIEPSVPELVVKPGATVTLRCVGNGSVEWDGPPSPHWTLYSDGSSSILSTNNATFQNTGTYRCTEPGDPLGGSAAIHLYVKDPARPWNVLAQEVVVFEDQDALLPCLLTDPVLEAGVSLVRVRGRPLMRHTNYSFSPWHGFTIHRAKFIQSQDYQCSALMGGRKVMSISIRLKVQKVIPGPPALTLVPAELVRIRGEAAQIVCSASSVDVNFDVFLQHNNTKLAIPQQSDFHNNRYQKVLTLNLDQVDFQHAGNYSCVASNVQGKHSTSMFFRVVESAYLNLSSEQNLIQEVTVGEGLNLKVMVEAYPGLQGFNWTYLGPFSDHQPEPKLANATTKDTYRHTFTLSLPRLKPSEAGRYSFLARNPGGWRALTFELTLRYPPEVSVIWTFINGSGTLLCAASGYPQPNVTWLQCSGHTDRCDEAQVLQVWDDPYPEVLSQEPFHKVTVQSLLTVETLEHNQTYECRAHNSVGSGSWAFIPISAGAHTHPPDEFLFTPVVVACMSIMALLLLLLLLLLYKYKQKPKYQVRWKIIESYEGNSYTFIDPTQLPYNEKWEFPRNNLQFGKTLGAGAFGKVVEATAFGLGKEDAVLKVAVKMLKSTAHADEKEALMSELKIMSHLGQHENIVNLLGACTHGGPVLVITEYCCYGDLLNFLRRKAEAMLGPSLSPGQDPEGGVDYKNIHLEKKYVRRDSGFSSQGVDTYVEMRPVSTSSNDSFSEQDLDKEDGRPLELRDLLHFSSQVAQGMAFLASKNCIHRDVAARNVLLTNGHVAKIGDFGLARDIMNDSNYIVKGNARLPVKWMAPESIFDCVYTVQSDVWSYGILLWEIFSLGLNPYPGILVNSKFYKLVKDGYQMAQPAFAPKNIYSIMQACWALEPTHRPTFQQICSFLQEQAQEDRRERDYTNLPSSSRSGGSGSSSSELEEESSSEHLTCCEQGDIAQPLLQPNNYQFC
Chain of Caspase-3 (Homo sapiens) (P42574 whole entry, looked up): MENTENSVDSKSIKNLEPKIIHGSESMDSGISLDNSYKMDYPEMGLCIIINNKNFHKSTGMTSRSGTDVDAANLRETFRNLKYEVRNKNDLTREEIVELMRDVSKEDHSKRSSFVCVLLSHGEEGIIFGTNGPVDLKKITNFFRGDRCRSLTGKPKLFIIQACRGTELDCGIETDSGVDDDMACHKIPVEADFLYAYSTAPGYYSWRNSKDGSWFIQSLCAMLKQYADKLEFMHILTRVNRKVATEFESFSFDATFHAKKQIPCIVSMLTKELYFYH

Compound: CCC(C)c1cc([N+](=O)[O-])cc([N+](=O)[O-])c1O (configuration not stated)
- outcome [1]: inactive
- outcome [2]: inactive

Compound: O=NN(c1ccccc1)c1ccccc1
- outcome [2]: inactive

Compound: CO/C=C(/C(=O)OC)c1ccccc1COc1cccc(C(F)(F)F)n1
- outcome [1]: inactive

Compound: O=S(=O)(O)C(F)(F)C(F)(F)C(F)(F)C(F)(F)C(F)(F)C(F)(F)F
- AC50 [3]: 1.85 µM (active)
- outcome [4]: inactive
- outcome [5]: inactive

Compound: Cc1cccc(C)c1N
- outcome [3]: inactive
- outcome [2]: inactive

Compound: ClC1=C(Cl)[C@]2(Cl)[C@@H]3[C@@H]4C[C@@H]([C@H]5O[C@@H]45)[C@@H]3[C@@]1(Cl)C2(Cl)Cl
- outcome [1]: inactive
- outcome [5]: inactive
- AC50 [6]: 46.6 µM (active)

Compound: O=C(O)C(F)(F)C(F)(F)C(F)(F)C(F)(F)C(F)(F)C(F)(F)C(F)(F)C(F)(F)C(F)(F)F
- AC50 [3]: 3.53 µM (active)
- AC50 [6]: 13 µM (active)

Compound: CCC(C)(c1ccc(O)cc1)c1ccc(O)cc1
- AC50 [3]: 11.2 µM (active)

Compound: O=C(NC(=O)c1c(F)cccc1F)Nc1cc(Cl)c(OC(F)(F)C(F)F)c(Cl)c1
- outcome [2]: inactive

Compound: CC(C)(c1ccccc1)c1ccc(O)cc1
- outcome (Caspase-3 (Homo sapiens)): inactive
- AC50 [3]: 20.3 µM (active)

Compound: O=C(NC(=O)c1cc(F)c(F)cc1Cl)Nc1cc(F)ccc1N1CCC(C(=O)O)CC1
- AC50 [3]: 7.81 µM (active)

Compound: Oc1ccc(C(c2ccc(O)cc2)(C(F)(F)F)C(F)(F)F)cc1
- outcome [3]: inactive
- outcome [2]: inactive
- outcome [5]: inactive

Compound: CCCCCCOC(=O)c1ccccc1C(=O)OCCCCCC
- outcome [3]: inactive
- outcome [4]: inactive

Compound: N#Cc1ccc(N(CC(N)=O)CC(F)(F)F)cc1C(F)(F)F
- outcome [4]: inactive

Compound: Cc1ccc(O)c(C)c1
- outcome [3]: inactive

Compound: O=C(O)C(F)(F)C(F)(F)C(F)(F)C(F)(F)C(F)(F)F
- outcome (CDK2 (gene 1017)): inactive
- outcome [7]: inactive

Compound: CCCCCCCCOC(=O)c1ccccc1C(=O)OCCCCCCCC
- outcome [6]: inactive

Compound: O=C(O)C(F)(F)C(F)(F)C(F)(F)C(F)(F)C(F)(F)C(F)(F)C(F)(F)C(F)(F)F
- AC50 [3]: 10.7 µM (active)
- AC50 [8]: 13.1 µM (active)
- outcome [2]: inactive
- outcome [5]: inactive
- outcome [7]: inactive

Compound: CCCCCCCCCC[N+](C)(C)CCCCCCCCCC
- AC50 [6]: 26.3 µM (active)

Compound: C1CC2OC2CC1C1CO1 (configuration not stated)
- outcome [5]: inactive

Compound: CCCCCCCCCc1ccc(O)cc1
- outcome [3]: inactive
- AC50 [6]: 13.2 µM (active)

Compound: CC(C)C(=O)OCC(C)(C)C(OC(=O)C(C)C)C(C)C (configuration not stated)
- outcome [8]: inactive

Compound: CCCN(CCC)N=O
- outcome [8]: inactive
- outcome (CDK2 (gene 1017)): inactive
- outcome [2]: inactive
- outcome [5]: inactive

Compound: Oc1c(Cl)c(Cl)c(Cl)c(Cl)c1Cl
- outcome [3]: inactive

Compound: ClC(Cl)=C(c1ccc(Cl)cc1)c1ccc(Cl)cc1
- outcome [3]: inactive

Compound: CCNc1nc(NC(C)C)nc(SC)n1
- AC50 [2]: 16.3 µM (active)

Compound: Cc1cc2c3c(c1)C(c1ccccc1)=N[C@@H](NC(=O)c1ccncc1)C(=O)N3CC2
- outcome [8]: inactive

Compound: CC1=C2C[C@H]3[C@@H](CC=C4C[C@@H](O)CC[C@@]43C)[C@@H]2CC[C@]12O[C@@H]1C[C@H](C)CN[C@H]1[C@H]2C
- AC50 [4]: 12.5 µM (active)
- outcome [8]: inactive
- outcome (CDK2 (gene 1017)): inactive
- outcome [5]: inactive
- outcome [7]: inactive
